From PubChem BioAssay AID2289 (National Center for Advancing Translational Sciences (NCATS), 2010)
Screen size: about 340,000 compounds; about 3,300 (0.97%) were called active. Inconclusive results (about 9%) are left out. Calls come from the whole dose curve; as a rule, active = well fitted inhibition curve with a large enough effect; inconclusive = small, poorly fitted or top-dose-only effect, or effect the other way; inactive = flat fitted curve, though single readings scatter. The list shows a part of the results.

Assay: qHTS Assay for Modulators of miRNAs and/or Inhibitors of miR-21; note: nearly all actives have a fitted effect of over 55% in size
Details: HeLa miR-21-FLuc reporter, luciferase luminescence, 48 h; actives lower the signal
Outline: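 Using DMEM plus 10% FBS, HeLa miR-21-FLuc cells are incubated with test compounds (final up to about 40uM) for 48 hours; firefly luciferase signal is then imaged following reagent-mediated lysis.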
Potency is the fitted concentration of half-maximal effect.

Potency, active:
CN(C)c1ccc(-n2cc3c(=O)n(C)c(=O)n(C)c3c2)cc1 11.7 µM
COCc1cc(C)nc2sc(C(=O)Nc3ccc(OC)cc3)c(N)c12 16.5 µM
COCc1cc(C)nc2sc(C(=O)Nc3cccc(OC)c3)c(N)c12 2.07 µM
COCc1cc(C)nc2sc(C(=O)Nc3nccs3)c(N)c12 13.1 µM
Nc1c(-c2nc(-c3ccccc3Cl)no2)nnn1-c1ccccc1F 0.826 µM
CCc1ccccc1NC(=O)C(=O)c1cc(C)n(-c2ccccc2F)c1C 16.5 µM
CCOC(=O)c1c(C)oc2c1c(CN1CCN(CCO)CC1)c(O)c1ccccc12 10.4 µM
CCOC(=O)c1c(C)oc2c1c(CN1CCN(C(=O)OCC)CC1)c(O)c1ccccc12 14.7 µM
CCOC(=O)c1c(C)oc2c1cc(O)c1ccccc12 5.21 µM
CCOC(=O)c1c(C)oc2c1c1c(c3ccccc32)OCN(CCCC(=O)O)C1 10.4 µM
COc1ccccc1Nc1ncnc2c1oc1ccccc12 14.7 µM
Oc1ccc(Nc2ncnc3c2oc2ccccc23)cc1 13.1 µM
Oc1cccc(Nc2ncnc3c2oc2ccccc23)c1 5.21 µM
c1ccc(Nc2ncnc3c2oc2ccccc23)cc1 7.36 µM
c1ccc2c(c1)oc1c(Nc3ccc4c(c3)OCO4)ncnc12 1.65 µM
C=C1SC(=Nc2ccccc2Cl)N(C(=O)c2sc3ccccc3c2Cl)C1(C)C 13.1 µM
O=C(Nc1ccon1)c1sc2cc(F)ccc2c1Cl 1.65 µM
O=C(NC1=NCCS1)c1sc2cc(F)ccc2c1Cl 0.736 µM
CC(C)Cc1cc(C(=O)NCCc2ccccc2)no1 2.33 µM
CCCc1cc(C(=O)NCCc2ccccc2)no1 4.14 µM
CC(C)c1cc(C(=O)NCCc2ccccc2)no1 2.33 µM
Brc1ccc(C2=NC(Cc3ccccc3)CO2)cc1 (configuration not stated) 14.7 µM
OC(COc1ccc2ccccc2c1Cl)CN1CCOCC1 (configuration not stated) 10.4 µM
COc1ccc(C(=O)c2oc3ccc(OC)cc3c2N)cc1 7.36 µM
Nc1c(C(=O)c2ccccc2)oc2ccc(Br)cc12 2.61 µM
COc1ccc2oc(C(=O)c3ccccc3)c(N)c2c1 1.17 µM
CC1CN(C(=O)c2cccc(COc3ccc(Br)cc3)c2)CC(C)O1 (configuration not stated) 2.93 µM
Cc1cc(NC(=O)c2cccc(COc3ccc(Br)cc3)c2)no1 1.04 µM
COc1ccc(OCc2cccc(C(=O)N3CCCC3)c2)cc1 1.47 µM
COc1ccc(OCc2cccc(C(=O)Nc3ccc(CN4CCCCC4)cc3)c2)cc1 2.07 µM
CCOc1ccc(N=C(C)C2=C(O)c3ccccc3C2=O)cc1 1.17 µM
COc1ccccc1N1CCN(c2nc3ccccn3c(=O)c2C=O)CC1 18.5 µM
O=Cc1c(N2CCN(c3ccccc3)CC2)nc2ccccn2c1=O 16.5 µM
O=C(/C=C/c1ccc(Cl)cc1Cl)N1CCc2ccccc21 0.521 µM
Cc1ccc(/C=C/C(=O)N2CCc3ccccc32)o1 2.93 µM
O=c1c(-c2ccc(O)cc2)coc2cc(OC3OC(CO)C(O)C(O)C3O)cc(O)c12 (configuration not stated) 2.61 µM
CCN1CCN(c2cc3c(nn2)Oc2ccccc2N3C)CC1 7.36 µM
CC1CCN(c2ccc(NC(=O)c3ccc(Br)o3)cc2)CC1 0.656 µM
CCC(=O)Nc1ccc(N2CCC(C)CC2)cc1 18.5 µM
Nc1nc(CSc2ccccc2)nc(N2CCCCC2)n1 6.56 µM
Cc1ccccc1Nc1nc(N)nc(CSc2ccccc2)n1 0.656 µM
Cc1c(Cl)cccc1Nc1nc(N)nc(CSc2ncccn2)n1 16.5 µM
Cc1ccccc1Nc1nc(N)nc(CSc2ccc(F)cc2)n1 1.31 µM
CN1C(=O)/C(=C\c2cc(Br)cs2)c2ccccc21 16.5 µM
Cc1cccc(N=Nc2c(C)nn(-c3ccccc3)c2N)c1C 7.36 µM
Cc1nn(-c2ccccc2)c(N)c1N=Nc1ccc2ccccc2c1 4.65 µM
Cc1nn(-c2ccccc2)c(N)c1N=Nc1cccnc1 11.7 µM
Cc1snc2sc(C(=O)c3ccc(F)cc3)c(N)c12 5.21 µM
Cc1cccc(C)c1OCC(=O)Nc1cccc(C(=O)O)c1 1.85 µM
CC(=O)c1cccc(NC(=O)COC(=O)c2ccccc2C)c1 5.85 µM
CC(C)C(=O)Nc1ccc(C(=O)c2ccccc2)cc1 7.36 µM
CC(=O)Nc1ccc(-c2csc(-c3cccnc3)n2)cc1 1.17 µM
CC(C)C(=O)Nc1ccc(-c2csc(-c3ccccc3)n2)cc1 2.33 µM
O=C(Nc1ccccc1Cl)c1csc(-c2cccnc2)n1 13.1 µM
CC(C)C(=O)Nc1ccc(-c2nnc(-c3ccccc3)o2)cc1 0.261 µM
COC(=O)c1ccsc1NC(=O)CCc1ccccc1 7.36 µM
c1cncc(-c2nc(-c3ccc4c(c3)OCO4)cs2)c1 1.65 µM
COc1ccc2cc(-c3csc(-c4cccnc4)n3)ccc2c1 3.29 µM
COc1ccc(-c2csc(-c3cccnc3)n2)cc1C 3.69 µM
CC(=O)c1ccc(N=Nc2ccc(N(C)C)cc2)cc1 0.293 µM
CN(C)c1ccc(N=Nc2ccc(S(N)(=O)=O)cc2)cc1 1.17 µM
O=C(c1cc(-c2ccc(Br)cc2)on1)N1CCCCCC1 0.927 µM
O=C(c1cc(-c2ccc(Br)cc2)on1)N1CCOCC1 0.585 µM
c1ccc(-c2noc(-c3ccc4c(c3)OCO4)n2)cc1 0.293 µM
COc1cccc(-c2noc(-c3ccc4c(c3)OCO4)n2)c1 0.261 µM
COc1cc(/C=N/NC(=S)NC2CC3CCC2C3)ccc1O (configuration not stated) 7.36 µM
O=C(CCN1C(=O)c2ccccc2C1=O)Nc1ccc(-c2nc3ccccc3s2)cc1 0.261 µM
c1ccc(-c2onc3cc4c(cc23)OCCO4)cc1 2.07 µM
COc1cc(NC(=O)c2c(OC)cccc2OC)ccc1NC(=O)c1cc2ccccc2o1 5.21 µM
COc1ccc(OCc2cc(C(=O)N3CCOCC3)no2)c(Cl)c1 2.07 µM
CC(O)CNc1ncnc2cc(-c3ccc(F)cc3)sc12 (configuration not stated) 4.65 µM
COc1cc(N/N=C/c2ccc(N(C)C)cc2)ncn1 0.208 µM
c1ccc(SCc2nc(-c3ccccn3)no2)cc1 2.82 µM
Cc1ccc2sc(-c3ccc(NC(=O)CCN4C(=O)c5ccccc5C4=O)cc3)nc2c1 0.104 µM
Cc1cccc(-c2nsc(SCC(=O)Nc3ccc4c(c3)OCO4)n2)c1 13.1 µM
CCOC(=O)c1cnc(SCc2ccc(C)cc2)nc1N 7.94 µM
Cc1cc(C)n2nc(SCC3COc4ccccc4O3)nc2n1 (configuration not stated) 16.5 µM
N=c1oc2ccccc2cc1C(=O)Nc1cccc(F)c1 0.165 µM
Cc1cc(N)n2ncc(-c3ccc(F)cc3)c2n1 4.65 µM
Cc1cccc(Nc2nc(-c3ccc(O)c(O)c3)cs2)n1 8.26 µM
COc1cccc2oc3ccc(C#CC4(N)CCCCC4)cc3c(=O)c12 7.36 µM
BrCCOCCOc1ccc2ccccc2c1 18.5 µM
Clc1ccc(-c2cnc(Oc3ccccc3)nc2)cc1 2.07 µM
COc1ccccc1NC(=O)c1cc2ccccc2o1 2.93 µM
CC(C)c1nnc(NC(=O)COc2ccccc2[N+](=O)[O-])s1 9.27 µM
Cc1cc(C)n2nc(SCCOc3ccccc3F)nc2n1 11.7 µM
Cn1c(CCCOc2ccc(Cl)cc2Cl)n[nH]c1=S 13.1 µM
CC(C)C(=O)Nc1nc2c(s1)CC(C(C)(C)C)CC2 (configuration not stated) 2.07 µM
Cc1nc(-c2ccc3c(c2)CCC(=O)N3)cs1 14.7 µM
O=C(O)c1ccc(N/N=C/c2ccc(-c3ccc(Br)cc3)o2)cc1 5.85 µM
O=C(NC12CC3CC(CC(C3)C1)C2)N1CCN(C(=O)c2ccco2)CC1 16.5 µM
O=C(Nc1ccc2c(c1)OCO2)N1CCCc2ccccc21 13.1 µM
C=CCn1c(SCC(N)=O)nc2scc(-c3ccc(C)o3)c2c1=O 5.85 µM
COc1ccc(N=Nc2cc(C)ccc2O)cc1 0.521 µM
CCCCSc1ncc(C(=O)OCC)c(N)n1 1.31 µM
COc1ccc2nc(SCC(=O)C(C)(C)C)[nH]c2c1 6.56 µM
O=C(Cc1noc2ccccc12)Nc1ccc(Cl)cc1 14.7 µM
N#Cc1ccccc1OCC(=O)Nc1ccc2c(c1)OCCCO2 2.61 µM
COc1cccc(COc2ccc3ccc(=O)oc3c2)c1 7.36 µM
O=C(O)c1ccc(N/N=C/c2ccc(-c3cccc(Cl)c3)o2)cc1 0.927 µM
O=C(COc1ccccc1Br)Nc1ccc2c(c1)OCCCO2 0.927 µM
Cc1ccc(Nc2nc(-c3ccc(O)c(O)c3)cs2)nc1 8.26 µM
CCCCC(=O)Nc1ccc2c(c1)oc1ccccc12 2.33 µM
CCC(=O)c1ccc(OCc2ccc(C#N)cc2)cc1 9.27 µM
Cc1cccc(NC(=O)c2ccc(OC3CSC3)cc2)c1 2.93 µM
Oc1ccc(-c2csc(Nc3ncccn3)n2)cc1O 5.85 µM
Cc1ccnc(NC(=S)NC(=O)c2ccco2)c1 1.17 µM
